According to article PMC5540273 (PLoS ONE, 2017):

Experiments:
Conditions in all cases: concentration: 1 μM, replicates: in singlicate; n = 1
INSR = system: INSR
IRAK1 = system: IRAK1
IRAK3 = system: IRAK3
IRAK4 = system: IRAK4
ITK = system: ITK
[1] = system: JAK1(JH1domain-catalytic)
[2] = system: JAK1(JH2domain-pseudokinase)
[3] = system: JAK2(JH1domain-catalytic)
[4] = system: JAK3(JH1domain-catalytic)
JNK1 = system: T1, JNK1
T1 construct: gene MAPK8

JNK2 = system: T2, JNK2
T2 construct: gene MAPK9

JNK3 = system: T3, JNK3
T3 construct: gene MAPK10

KIT-autoinhibited = system: KIT-autoinhibited
KIT = system: KIT
LATS1 = system: LATS1
LATS2 = system: LATS2
LCK = system: LCK
LIMK1 = system: LIMK1
LIMK2 = system: LIMK2
LKB1 = system: T4, LKB1
T4 construct: gene STK11
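Also: KINOMEscan kinase panel screen.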

Row | SMILES | %Inh (INSR) [%] | %Inh (IRAK1) [%] | %Inh (IRAK3) [%] | %Inh (IRAK4) [%] | %Inh (ITK) [%] | %Inh [1] [%] | %Inh [2] [%] | %Inh [3] [%] | %Inh [4] [%] | %Inh (JNK1) [%] | %Inh (JNK2) [%] | %Inh (JNK3) [%] | %Inh (KIT-autoinhibited) [%] | %Inh (KIT) [%] | %Inh (LATS1) [%] | %Inh (LATS2) [%] | %Inh (LCK) [%] | %Inh (LIMK1) [%] | %Inh (LIMK2) [%] | %Inh (LKB1) [%]
1 | COc1cccc(C2=C(N(C)c3ccccc3)C(=O)NC2=O)c1 [SB-334865] | 0 | 42 | 20 | 24 | 16 | 13 | 0 | 0 | 0 | 30 | 14 | 0 | 0 | 0 | 3 | 0 | 16 | 0 | 0 | 0
2 | COc1cc2ncn(-c3cc(OCc4ccc(S(C)(=O)=O)cc4)c(C(N)=O)s3)c2cc1OC [GW869979] | 13 | 26 | 4 | 21 | 16 | 2 | 11 | 18 | 30 | 36 | 18 | 18 | 21 | 0 | 0 | 39 | 12 | 11 | 16 | 25
3 | Nc1n[nH]c2ncc(-c3ccccc3)cc12 [SB-517081] | 18 | 49 | 3 | 22 | 19 | 4 | 34 | 55 | 0 | 38 | 14 | 5 | 13 | 83 | 0 | 0 | 7 | 0 | 9 | 0
4 | CCc1ccc(-c2ccc3c(c2)-c2nn(C)cc2S(=O)(=O)N3C)cc1 | 0 | 0 | 0 | 10 | 0 | 0 | 10 | 0 | 0 | 0 | 0 | 0 | 53 | 0 | 0 | 0 | 17 | 0 | 0 | 21
5 | Cl.NS(=O)(=O)c1cccc(Nc2cc(-c3ccc(F)cc3)n[nH]2)c1 [GW824645] | 5 | 0 | 0 | 0 | 0 | 0 | 23 | 48 | 0 | 8 | 1 | 0 | 35 | 90 | 0 | 0 | 0 | 0 | 0 | 25
6 | CCCC(=O)Nc1n[nH]c2ncc(-c3cccc4ccccc34)cc12 [SB-642057] | 18 | 77 | 0 | 41 | 15 | 9 | 0 | 0 | 0 | 20 | 21 | 0 | 0 | 12 | 0 | 25 | 20 | 9 | 0 | 0
7 | CCC(=O)c1c(-c2ccccc2)c2cc(Cl)ccc2c(=O)n1Cc1cc(S(C)(=O)=O)n(CC(N)=O)n1 | 0 | 0 | 0 | 0 | 0 | 0 | 51 | 0 | 0 | 99 | 99 | 99.2 | 4 | 6 | 0 | 0 | 3 | 0 | 0 | 37
8 | C[C@@H]1CC[C@H](C(=O)NC2CCCCC2)CN1c1cc(-c2ccc3c(N)n[nH]c3c2)nc(N)n1 [GSK2291363] | 10 | 34 | 0 | 28 | 22 | 7 | 11 | 9 | 0 | 34 | 30 | 10 | 10 | 27 | 0 | 72 | 24 | 0 | 11 | 23
9 | COc1cc2nccc(Nc3ccc(OCc4ccc(NC(C)=O)cc4)cc3)c2cc1OC.Cl [GW440135] | 0 | 28 | 1 | 0 | 5 | 20 | 0 | 0 | 0 | 15 | 0 | 0 | 12 | 100 | 0 | 0 | 22 | 0 | 0 | 0
10 | Cc1cccc(-c2cc(-c3c[nH]nc3-c3ccccn3)ccn2)c1 [GW679395] | 1 | 34 | 1 | 18 | 4 | 5 | 0 | 8 | 0 | 56 | 66 | 73 | 0 | 35 | 0 | 3 | 78 | 0 | 13 | 0
11 | Cc1cc(Nc2nc(-c3cccc(C)n3)nc3ccccc23)ccn1 [GW872411] | 0 | 0 | 0 | 0 | 0 | 4 | 81 | 0 | 0 | 0 | 14 | 0 | 2 | 0 | 0 | 0 | 0 | 0 | 0 | 0
12 | COc1cc(Nc2nccc(N3CCC(NC(=O)C4COc5ccccc5O4)C3)n2)cc(OC)c1OC (centres unmarked) [GSK1379761] | 0 | 61 | 76 | 0 | 4 | 7 | 21 | 98.5 | 55 | 20 | 22 | 7 | 0 | 22 | 3 | 0 | 31 | 0 | 4 | 27
13 | CCC(=O)c1c(-c2ccccc2)c2cc(Cl)ccc2c(=O)n1Cc1cc(S(C)(=O)=O)n(CCC(C)(C)O)n1 | 13 | 2 | 25 | 1 | 5 | 3 | 0 | 0 | 3 | 99.6 | 99.9 | 99.9 | 0 | 11 | 31 | 17 | 13 | 0 | 16 | 3
14 | O=C(NCc1cccs1)c1cc(C(=O)c2c(Cl)cccc2Cl)c[nH]1 [GW823670] | 0 | 0 | 26 | 0 | 1 | 1 | 5 | 0 | 0 | 0 | 0 | 0 | 4 | 0 | 0 | 0 | 0 | 6 | 0 | 49
15 | CN1C(=O)C(Nc2cc(Cl)c(O)c(Cl)c2)=C(c2ccc(Cl)cc2)C1=O [SB-404321] | 0 | 0 | 0 | 0 | 0 | 13 | 0 | 0 | 0 | 24 | 19 | 15 | 26 | 0 | 0 | 0 | 0 | 0 | 0 | 32
16 | Cc1nnc(-c2ccc3ncn(-c4ccc(S(C)=O)cc4)c3c2)o1 (centres unmarked) | 0 | 0 | 0 | 0 | 15 | 33 | 28 | 0 | 0 | 6 | 0 | 0 | 0 | 29 | 43 | 8 | 10 | 19 | 6 | 9
17 | O=C(Nc1n[nH]c2nc(-c3ccccc3)c(Br)cc12)C1CC1 [SB-708998] | 7 | 0 | 0 | 6 | 1 | 0 | 0 | 18 | 0 | 29 | 0 | 0 | 9 | 31 | 0 | 0 | 23 | 19 | 12 | 0
18 | COc1cccc(-n2cnc3c(N)ncnc32)c1 [SKF-97416] | 0 | 38 | 42 | 0 | 0 | 0 | 58 | 44 | 19 | 0 | 27 | 8 | 23 | 12 | 8 | 1 | 10 | 0 | 7 | 60
19 | Cc1nc(N(C)[C@H]2CN(C(=O)CC#N)CC[C@H]2C)c2cc[nH]c2n1 | 0 | 0 | 0 | 0 | 5 | 11 | 0 | 69 | 97.6 | 1 | 0 | 0 | 0 | 0 | 7 | 13 | 0 | 0 | 16 | 0
